# Source: PubChem (National Center for Advancing Translational Sciences (NCATS))
# D1 PAM – Potentiators of Human D1 Dopamine Receptor: qHTS. HEK293 TREx D1 cells, calcium flux, dopamine EC20 potentiation. potentiation, % at 10 µM. D(1A) dopamine receptor (Homo sapiens), P21728. AID 504651, 2011. actives 0.036% (n = 360,000); in the data active means potentiation above about 30%
# TRHR ag – qHTS for Small Molecule Agonists and Allosteric Enhancers of Human TRH Receptor: Primary Screen for Agonists; TRHR cells, calcium flux fluo-8, FDSS agonist mode; activation, % at 2 µM; actives 0.18% (n = 360,000); AID 493084, 2011
# Target sequence (P34981 whole entry, looked up): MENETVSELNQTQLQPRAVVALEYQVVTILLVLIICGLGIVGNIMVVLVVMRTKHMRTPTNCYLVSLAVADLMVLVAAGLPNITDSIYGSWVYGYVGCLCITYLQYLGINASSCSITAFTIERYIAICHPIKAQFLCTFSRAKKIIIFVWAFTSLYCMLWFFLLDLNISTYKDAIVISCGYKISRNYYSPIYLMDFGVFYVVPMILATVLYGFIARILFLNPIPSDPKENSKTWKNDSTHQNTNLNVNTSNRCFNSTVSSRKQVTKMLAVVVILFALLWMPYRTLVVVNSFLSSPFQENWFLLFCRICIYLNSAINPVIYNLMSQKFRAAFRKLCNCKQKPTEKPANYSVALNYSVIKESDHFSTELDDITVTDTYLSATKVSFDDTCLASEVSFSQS
#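 In this calcium-flux screen, cells bearing human TRHR are dye-loaded with fluo-8, baselined for 10 cycles, then exposed to library compounds; positive kinetic calcium responses during the agonist phase mark hits, with TRH as control.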
# D1 antag – Antagonist of Human D 1 Dopamine Receptor: qHTS; HEK293 TREx D1 cells, calcium flux, dopamine EC80; active compounds read low; actives 3.2% (n = 360,000); D(1A) dopamine receptor (Homo sapiens), P21728; activity change, negative = inhibition, % at 10 µM; in the data active means activity change below about -30%
#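 Using tetracycline-induced force-coupled D1 Hek293 cells and a calcium dye, signals were followed for 180 s after compound, then for 180 s after EC80 dopamine, to detect inhibitors.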
# TRHR enhancer – qHTS for Small Molecule Agonists and Allosteric Enhancers of Human TRH Receptor: Primary Screen for Enhancers; TRHR cells, fluo-8 calcium fluorescence, EC20 TRH enhancement; enhancement, % at 2 µM; actives 0.66% (n = 360,000); in the data active means enhancement above about 30%
#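 TRHR-expressing cells loaded with fluo-8 calcium dye were read kinetically (ex 480/em 530) during compound addition, then stimulated with an EC20 of TRH (10 nM final). Enhancement of the Gq-mediated intracellular calcium response was scored.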
# D1 agonist – Allosteric Agonists of the Human D1 Dopamine Receptor: qHTS | activation, % at 2 µM | HEK293 T-REx D1 cells, calcium flux, agonist mode | AID 504660, 2011 | actives 1% (n = 360,000) | D(1A) dopamine receptor (Homo sapiens), P21728
#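 Inducible HEK293 T-REx D1 cells, force-coupled to calcium signalling, were plated at 4000 cells/well with tetracycline and held overnight at 30 C. After no-wash calcium dye loading, compound-evoked calcium rise over 180 s flagged agonists.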
# Epigenetic derep – Quantitative High-Throughput Screen for Regulators of Epigenetic Control; murine LDR cells, GFP reporter derepression, 30 h; Potency, µM (titrated, usually from 53.9 µM), most hits filed as activators; actives 0.2% (n = 280,000); active means well fitted activation curve with a large enough effect; further: nearly all actives have a fitted effect of over 60% in size
#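 Readout is the number of GFP-expressing murine LDR cells, counted by cytometry following washing. Cells were treated with compound for 30 h at 37 C; the stably integrated CMV-GFP locus is normally silent.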
# A number is an active result; 0 = inactive; - = no result given; ! = not active in a repeat. Hits are enriched below; roughly 4.6% of the tested compounds scored in any of these assays. Unless noted, no stated cut-off is given here; in the data, active means activation above about 30%; inactive means the rest.
SMILES,D1 PAM,TRHR ag,D1 antag,TRHR enhancer,D1 agonist,Epigenetic derep
CCn1c(SCC(=O)c2[nH]c(C)c(C(C)=O)c2C)nnc1-c1ccccc1,0,0,-35,0,0,0
CCC(Sc1nc2ccncc2[nH]1)C(=O)Nc1cc(Cl)ccc1C (centres undefined),0,0,-44!,0,0,0
O=C(CSCn1nnc2c(=O)[nH]c(Cc3ccc(F)cc3)nc21)Nc1cccc(C(F)(F)F)c1,0,0,0,0,0,0
CN(C)c1cccc(C(=O)N/C=C/n2cnc3cc(C(F)(F)F)ccc32)c1,0,0,-39.1,0,0,0
CCOc1ccc(CNC(=O)c2cnc3sc(N4CCC(C)CC4)nn3c2=O)cc1OC,0,0,0,0,0,0
CCOC(=O)C1C(=O)NC(N2CCN(Cc3ccccc3)CC2)=NC1c1ccco1 (centres undefined),0,0,-36,0,0,0
CNS(=O)(=O)c1ccc(NC(=O)Nc2cccc(F)c2)cc1,0,0,-49.5,0,0,0
Cc1ccc(NC(=O)CCNC(=O)c2ccc(Br)cc2)cc1S(=O)(=O)N1CCOCC1,0,0,0,0,0,-
CCCCCCCCCCCCCCCC(=O)NCCCC(=O)O,-,-,-,-,-,0
Cc1ccc(NC(=O)CN(C)CC(=O)Nc2ccc(F)c(Cl)c2)cc1,0,0,-54.6,0,0,0
O=C(/C=C/c1cccc([N+](=O)[O-])c1)N1CCN(Cc2ccc3c(c2)OCO3)CC1,0,0,-34.1,0,0,0
COc1ccccc1-n1c(SCC(=O)N(C)C2CCS(=O)(=O)C2)nc2ccccc2c1=O (centres undefined),0,0,0,0,0,0
Cc1ccc(CNC(=O)CCN2C(=O)C(C)Oc3ccc(C)cc32)cc1 (centres undefined),0,0,0,0,0,0
COc1ccc(-c2coc3ccc(OC4OC(COC(C)=O)C(OC(C)=O)C(OC(C)=O)C4OC(C)=O)c(OC(C)=O)c3c2=O)cc1 (centres undefined),-,-,-,-,-,0
COc1cccc(N(C(=O)Cn2nnc(-c3ccc(C)cc3)n2)C(C(=O)NC(C)(C)C)c2c[nH]c3ccccc23)c1 (centres undefined),-,-,-,-,-,0
CCOC(=O)c1ccc(NC(=O)Nc2cc(C)on2)cc1,0,0,-32,0,0,0
O=C(COC(=O)COc1cccc(F)c1)NCCC1=CCCCC1,0,0,-31.7,0,0,0
NC(=O)c1c(N)sc2c1CCCC2,0,0,0,0,0,0
Cc1ccc(C(=O)NCCCNc2ccc(C(F)(F)F)cc2[N+](=O)[O-])cc1,0,0,0,0,0,0
CCc1sc(C(=O)Nc2ncccc2O)cc1C,0,0,0,0,0,-
CC(C)(C)N(Cc1ccccc1)C(=O)CN1C(=O)NC2(CCCCCC2)C1=O,-,0,-75,0,0,-
CC(=O)Nc1ccc(NC(=O)C2(c3cccs3)CCOCC2)cc1,0,0,0,0,0,0
CC1Cc2cc(S(=O)(=O)NCc3ccc(N(C)C)cc3)ccc2N1C(=O)C1CCC1 (centres undefined),0,0,0,45.2,0,0
CCOC(=O)c1c(C)n(-c2ccccc2)c2ccc(OC(=O)c3ccccc3Cl)cc12,0,0,0,0,0,0
S=C(c1ccc(-c2ccccc2)cc1)N1CCOCC1,0,0,0,34.0,0,-
CCc1ccccc1Oc1ccc(S(=O)(=O)N2CCN(C)CC2)cn1,0,0,0,39.8,0,-
C[C@@H](CSc1ccccc1)CN1CC[C@H](NC(=O)OCc2ccccc2)CCC1=O,0,0,0,0,0,-
